We go through 14 compounds from PubChem BioAssay (NCATS).

SMILES strings stand for the structures. Results filed as inconclusive are left out. Active and inactive are the calls of the source. Unless noted, calls come from the whole dose curve.

The nature of test [1]: qHTS for Inhibitors of the Functional Ribonucleoprotein Complex (vRNP) of Lassa (LASV) Arenavirus: Viability assay - alamar blue signal for LASV Primary Screen (AID 1347083; calls by dose curve; tested in HEK293 reporter line; note: nearly all actives have a fitted effect of over 80% in size; note: potency is the fitted concentration of half-maximal effect).
Test [2] in a line: qHTS for Inhibitors of the Functional Ribonucleoprotein Complex (vRNP) of Lymphocytic Choriomeningitis Arenaviruses (LCMV): Viability assay - alamar blue signal for LCMV Primary Screen (AID 1347085; calls by dose curve; tested in HEK293 reporter line; note: nearly all actives have a fitted effect of over 80% in size; note: potency is the fitted concentration of half-maximal effect). For orientation: Quantitative high-throughput screening tests each substance at several concentrations.
Test [3] addresses Nucleoprotein (Lymphocytic choriomeningitis virus (strain Armstrong)) (UniProt P09992). Briefly: qHTS for Inhibitors of the Functional Ribonucleoprotein Complex (vRNP) of Lymphocytic Choriomeningitis Arenaviruses (LCMV): LCMV Primary Screen - GLuc reporter signal (AID 1347086). Note: series mostly up to about 57 µM; nearly all actives have a fitted effect of over 70% in size.

Sequence of Nucleoprotein (Lymphocytic choriomeningitis virus (strain Armstrong)) (P09992 whole entry, looked up): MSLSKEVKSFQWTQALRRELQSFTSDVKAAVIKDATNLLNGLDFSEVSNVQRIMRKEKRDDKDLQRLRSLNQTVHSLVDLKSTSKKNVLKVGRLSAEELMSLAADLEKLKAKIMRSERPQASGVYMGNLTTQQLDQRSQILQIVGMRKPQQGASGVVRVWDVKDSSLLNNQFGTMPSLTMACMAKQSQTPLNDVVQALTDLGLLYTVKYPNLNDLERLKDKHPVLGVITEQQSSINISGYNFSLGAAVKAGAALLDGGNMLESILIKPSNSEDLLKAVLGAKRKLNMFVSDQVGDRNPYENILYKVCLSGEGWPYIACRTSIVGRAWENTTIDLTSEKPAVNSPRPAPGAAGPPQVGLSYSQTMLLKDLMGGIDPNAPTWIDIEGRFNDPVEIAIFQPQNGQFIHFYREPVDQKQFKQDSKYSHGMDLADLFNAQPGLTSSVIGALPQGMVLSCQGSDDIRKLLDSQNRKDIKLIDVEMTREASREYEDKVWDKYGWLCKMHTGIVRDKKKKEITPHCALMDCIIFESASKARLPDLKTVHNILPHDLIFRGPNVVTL

Take `O=C1N=C(O)CN1/N=C/c1ccc(-c2ccc([N+](=O)[O-])cc2)o1`: the Potency entry in test [1], in test [2] and in test [3] was “inactive” throughout.
Consider `OCCN1C[C@H](O)[C@@H](O)[C@H](O)[C@H]1CO`, for which, in test [1], the Potency entry was “inactive”.
For `CCCCCOC(=O)Nc1nc(=O)n([C@@H]2O[C@H](C)[C@@H](O)[C@H]2O)cc1F`, the Potency result in test [1], in test [2] and in test [3] was “inactive” throughout.
Regarding `Cc1cc2c(C(C)C)c(O)c(O)c(C=O)c2c(O)c1-c1c(C)cc2c(C(C)C)c(O)c(O)c(C=O)c2c1O`, the Potency in test [1] was 30600 nM (active). Moreover, the Potency entry in test [2] is “inactive”.
For `N[C@@H]1CONC1=O`, the Potency result in test [1], in test [2] and in test [3] was “inactive” in each case.
For `COC(=O)Nc1nc2ccc(C(=O)c3cccs3)cc2[nH]1`, the Potency in test [1] is 54.4 nM (active); in test [2], 27.3 nM (active).
On to `CCN(CC)CCCC(C)Nc1ccnc2cc(Cl)ccc12` (configuration not stated), for which the Potency result in test [1] and in test [2] was “inactive” each time.
As for `NCCCC(O)(P(=O)(O)O)P(=O)(O)O`, the Potency entry in test [1], in test [2] and in test [3] was “inactive” throughout.
As for `O=c1[nH]cc(F)c(=O)[nH]1`, the Potency result in test [1] is “inactive”.
For the compound `COc1cc2c(c(OC)c1OC)-c1ccc(OC)c(=O)cc1[C@@H](NC(C)=O)CC2`, the Potency entry in test [1] and in test [2] was “inactive” each time.
`OCCN1CCN(CCCN2c3ccccc3Sc3ccc(C(F)(F)F)cc32)CC1`: the Potency result in test [1], in test [2] and in test [3] was “inactive” in each case.
For `O=C1OCCN1/N=C/c1ccc([N+](=O)[O-])o1`, the Potency result in test [1] and in test [2] was “inactive” in each case.
Turning to `CC(CN1c2ccccc2Sc2ccccc21)N(C)C` (configuration not stated), the Potency result in test [1], in test [2] and in test [3] was “inactive” each time.
As for `CC(=O)O[C@@]12CO[C@@H]1C[C@H](O)[C@@]1(C)C(=O)[C@H](O)C3=C(C)[C@@H](OC(=O)[C@H](O)[C@@H](NC(=O)OC(C)(C)C)c4ccccc4)C[C@@](O)([C@@H](OC(=O)c4ccccc4)[C@H]21)C3(C)C`, the Potency entry in test [1] and in test [2] was “inactive” in each case.
